± gives the standard deviation of the averaged measurements. About 5,400 targets were measured; listed, in parts, are those with the largest changes and a random draw of the rest.
Compound: Nc1nc2c(ncn2[C@@H]2O[C@H](COP(=O)(O)OP(=O)(O)OP(=O)(O)O)[C@@H](O)[C@H]2O)c(=O)[nH]1 [guanosine triphosphate]
Assay: NP40-soluble protein abundance relative to vehicle (solubility fold change) (ratio); higher = more soluble protein in presence of GTP
Summary of the method: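 Crude Jurkat lysate, prepared by Dounce homogenisation, was exposed to eight concentrations from 0.1 to 10 mM for 10 min at room temperature and then 3 min at 37 °C. Solubilisation used 0.8% NP40 with benzonase for 60 min at 4 °C, followed by ultracentrifugation and TMT labelling of the supernatant for LC-MS/MS. After vsn normalisation of intensities, each value is the fold change against the detergent-processed vehicle within each replicate, across three independent experiments.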

Chain of UniProt Q12872 (Q12872 whole entry): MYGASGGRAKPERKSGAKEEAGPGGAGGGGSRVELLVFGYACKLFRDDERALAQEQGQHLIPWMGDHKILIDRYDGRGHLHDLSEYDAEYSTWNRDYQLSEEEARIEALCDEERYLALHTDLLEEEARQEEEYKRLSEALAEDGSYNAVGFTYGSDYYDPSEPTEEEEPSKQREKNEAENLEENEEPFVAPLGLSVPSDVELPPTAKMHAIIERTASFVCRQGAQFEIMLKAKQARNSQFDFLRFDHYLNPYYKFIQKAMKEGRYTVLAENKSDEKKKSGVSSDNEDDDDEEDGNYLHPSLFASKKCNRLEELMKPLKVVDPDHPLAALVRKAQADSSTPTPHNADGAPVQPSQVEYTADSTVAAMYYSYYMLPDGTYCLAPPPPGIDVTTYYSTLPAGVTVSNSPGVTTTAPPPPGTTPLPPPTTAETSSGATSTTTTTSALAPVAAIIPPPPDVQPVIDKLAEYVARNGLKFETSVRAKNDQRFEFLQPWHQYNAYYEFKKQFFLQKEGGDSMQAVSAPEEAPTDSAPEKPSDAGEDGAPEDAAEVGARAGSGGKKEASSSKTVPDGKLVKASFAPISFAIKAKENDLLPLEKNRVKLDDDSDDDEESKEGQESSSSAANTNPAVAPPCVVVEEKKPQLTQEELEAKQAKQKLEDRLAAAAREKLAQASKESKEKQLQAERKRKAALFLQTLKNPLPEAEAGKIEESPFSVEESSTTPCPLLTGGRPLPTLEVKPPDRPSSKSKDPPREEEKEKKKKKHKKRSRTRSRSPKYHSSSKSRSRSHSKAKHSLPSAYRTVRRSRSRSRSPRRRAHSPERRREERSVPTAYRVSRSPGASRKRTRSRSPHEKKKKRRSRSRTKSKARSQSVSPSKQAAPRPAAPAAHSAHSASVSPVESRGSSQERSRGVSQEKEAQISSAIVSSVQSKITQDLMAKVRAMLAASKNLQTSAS
Chain of UniProt Q86Y37 (Q86Y37 whole entry): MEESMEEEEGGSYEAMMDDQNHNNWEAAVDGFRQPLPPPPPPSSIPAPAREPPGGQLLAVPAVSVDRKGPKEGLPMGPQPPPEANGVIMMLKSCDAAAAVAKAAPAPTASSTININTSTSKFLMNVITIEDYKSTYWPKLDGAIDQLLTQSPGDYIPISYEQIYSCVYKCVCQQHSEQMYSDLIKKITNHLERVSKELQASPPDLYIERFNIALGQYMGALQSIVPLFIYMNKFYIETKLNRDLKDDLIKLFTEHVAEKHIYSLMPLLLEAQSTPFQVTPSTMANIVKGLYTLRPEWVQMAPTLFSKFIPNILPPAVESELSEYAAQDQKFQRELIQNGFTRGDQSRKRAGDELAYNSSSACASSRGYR
Chain of UniProt Q8NE71 (Q8NE71 whole entry, one chain of several): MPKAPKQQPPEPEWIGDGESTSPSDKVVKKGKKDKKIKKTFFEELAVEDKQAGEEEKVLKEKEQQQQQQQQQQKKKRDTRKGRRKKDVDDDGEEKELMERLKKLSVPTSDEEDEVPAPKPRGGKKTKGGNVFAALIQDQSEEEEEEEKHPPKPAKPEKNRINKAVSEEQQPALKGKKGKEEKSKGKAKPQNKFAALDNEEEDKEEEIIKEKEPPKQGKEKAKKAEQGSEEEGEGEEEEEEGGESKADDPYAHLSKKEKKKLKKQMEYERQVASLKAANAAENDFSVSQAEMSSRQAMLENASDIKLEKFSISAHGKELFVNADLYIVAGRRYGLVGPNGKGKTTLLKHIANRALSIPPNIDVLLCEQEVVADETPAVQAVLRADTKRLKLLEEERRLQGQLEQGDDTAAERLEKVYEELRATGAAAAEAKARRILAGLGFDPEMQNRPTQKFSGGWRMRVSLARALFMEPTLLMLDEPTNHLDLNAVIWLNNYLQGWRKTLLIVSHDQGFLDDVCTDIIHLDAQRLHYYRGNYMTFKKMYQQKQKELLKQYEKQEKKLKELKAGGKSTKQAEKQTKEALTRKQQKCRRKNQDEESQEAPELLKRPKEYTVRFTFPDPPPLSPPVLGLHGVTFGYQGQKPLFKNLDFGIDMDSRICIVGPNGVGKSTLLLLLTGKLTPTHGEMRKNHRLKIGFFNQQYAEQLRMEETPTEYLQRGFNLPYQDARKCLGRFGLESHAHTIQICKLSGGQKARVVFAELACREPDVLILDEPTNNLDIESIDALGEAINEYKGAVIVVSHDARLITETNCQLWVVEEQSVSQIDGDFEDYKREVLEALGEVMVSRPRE
Chain of UniProt Q14676 (Q14676 whole entry): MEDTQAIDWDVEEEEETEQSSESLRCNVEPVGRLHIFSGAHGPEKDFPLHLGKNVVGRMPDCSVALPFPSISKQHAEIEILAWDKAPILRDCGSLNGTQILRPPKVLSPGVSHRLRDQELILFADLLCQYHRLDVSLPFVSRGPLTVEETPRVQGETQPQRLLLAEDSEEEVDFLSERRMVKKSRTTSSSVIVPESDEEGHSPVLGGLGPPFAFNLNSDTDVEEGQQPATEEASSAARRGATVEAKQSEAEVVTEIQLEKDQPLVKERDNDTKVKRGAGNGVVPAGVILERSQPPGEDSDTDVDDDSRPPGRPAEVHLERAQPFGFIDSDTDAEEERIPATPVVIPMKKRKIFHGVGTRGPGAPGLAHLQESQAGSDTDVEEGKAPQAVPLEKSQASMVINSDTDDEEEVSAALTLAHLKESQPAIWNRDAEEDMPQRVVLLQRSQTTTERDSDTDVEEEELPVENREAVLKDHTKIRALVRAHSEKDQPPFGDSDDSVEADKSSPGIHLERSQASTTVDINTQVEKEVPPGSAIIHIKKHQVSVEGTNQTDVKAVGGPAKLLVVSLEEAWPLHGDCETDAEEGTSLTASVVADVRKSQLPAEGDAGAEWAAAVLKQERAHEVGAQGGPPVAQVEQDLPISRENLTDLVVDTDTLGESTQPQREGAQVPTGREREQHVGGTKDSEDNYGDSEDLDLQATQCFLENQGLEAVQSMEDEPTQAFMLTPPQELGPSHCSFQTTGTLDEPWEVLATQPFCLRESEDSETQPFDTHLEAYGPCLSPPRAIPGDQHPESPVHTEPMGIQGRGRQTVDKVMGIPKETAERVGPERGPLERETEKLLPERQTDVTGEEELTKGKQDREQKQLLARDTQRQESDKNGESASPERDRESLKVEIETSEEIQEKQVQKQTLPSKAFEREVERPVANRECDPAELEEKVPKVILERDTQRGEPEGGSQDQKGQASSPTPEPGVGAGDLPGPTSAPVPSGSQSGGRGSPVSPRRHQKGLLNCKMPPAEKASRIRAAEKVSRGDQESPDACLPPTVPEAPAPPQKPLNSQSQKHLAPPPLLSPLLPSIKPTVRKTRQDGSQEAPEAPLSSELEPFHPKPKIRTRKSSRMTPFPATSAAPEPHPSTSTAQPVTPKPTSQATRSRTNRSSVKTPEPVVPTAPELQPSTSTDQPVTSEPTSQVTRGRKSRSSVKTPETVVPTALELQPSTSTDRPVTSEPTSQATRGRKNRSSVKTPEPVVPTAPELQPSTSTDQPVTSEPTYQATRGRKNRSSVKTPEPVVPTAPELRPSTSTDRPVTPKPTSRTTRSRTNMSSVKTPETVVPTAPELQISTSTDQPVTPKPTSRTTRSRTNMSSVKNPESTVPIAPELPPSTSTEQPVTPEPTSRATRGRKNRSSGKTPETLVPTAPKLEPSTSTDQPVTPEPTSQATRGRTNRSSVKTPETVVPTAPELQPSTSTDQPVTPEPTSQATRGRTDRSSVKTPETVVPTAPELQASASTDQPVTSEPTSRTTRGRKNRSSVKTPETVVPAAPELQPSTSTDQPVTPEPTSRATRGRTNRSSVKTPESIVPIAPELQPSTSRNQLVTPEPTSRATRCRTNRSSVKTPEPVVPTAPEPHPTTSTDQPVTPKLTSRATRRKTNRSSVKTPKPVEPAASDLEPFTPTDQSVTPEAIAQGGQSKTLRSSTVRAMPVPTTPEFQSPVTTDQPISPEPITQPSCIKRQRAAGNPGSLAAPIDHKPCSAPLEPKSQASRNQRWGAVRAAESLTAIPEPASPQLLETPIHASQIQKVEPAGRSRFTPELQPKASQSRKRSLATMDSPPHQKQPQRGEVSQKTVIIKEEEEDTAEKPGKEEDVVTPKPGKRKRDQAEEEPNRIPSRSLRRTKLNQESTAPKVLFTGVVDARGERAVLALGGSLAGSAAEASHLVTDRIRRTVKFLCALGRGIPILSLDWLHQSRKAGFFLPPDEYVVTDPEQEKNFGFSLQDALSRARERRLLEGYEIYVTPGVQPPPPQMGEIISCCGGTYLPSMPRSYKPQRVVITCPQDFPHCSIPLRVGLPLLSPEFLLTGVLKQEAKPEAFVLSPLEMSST
Chain of UniProt Q86U70 (Q86U70 whole entry): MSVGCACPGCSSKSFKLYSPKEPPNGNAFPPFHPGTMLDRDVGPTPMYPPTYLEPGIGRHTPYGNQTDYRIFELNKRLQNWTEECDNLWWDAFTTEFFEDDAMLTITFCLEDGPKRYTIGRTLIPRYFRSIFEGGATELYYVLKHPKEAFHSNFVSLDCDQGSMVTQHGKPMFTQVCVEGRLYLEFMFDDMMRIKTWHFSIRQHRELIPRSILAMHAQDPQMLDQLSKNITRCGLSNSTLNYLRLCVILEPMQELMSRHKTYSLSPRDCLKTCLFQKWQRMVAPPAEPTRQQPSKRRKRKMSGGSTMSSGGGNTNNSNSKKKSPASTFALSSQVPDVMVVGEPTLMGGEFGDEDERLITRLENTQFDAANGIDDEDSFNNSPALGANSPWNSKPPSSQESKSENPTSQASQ
Chain of UniProt P60891 (P60891 whole entry): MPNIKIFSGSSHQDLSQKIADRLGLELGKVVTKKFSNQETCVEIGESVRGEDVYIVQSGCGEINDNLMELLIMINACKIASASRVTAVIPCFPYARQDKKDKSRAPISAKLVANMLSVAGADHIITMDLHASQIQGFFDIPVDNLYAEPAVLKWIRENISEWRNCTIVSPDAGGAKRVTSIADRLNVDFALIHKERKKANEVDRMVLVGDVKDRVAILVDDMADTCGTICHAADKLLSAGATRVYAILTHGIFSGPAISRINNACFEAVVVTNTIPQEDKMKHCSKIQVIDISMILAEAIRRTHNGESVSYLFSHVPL

Target	NP40-soluble protein abundance (concentration: 0.1mM)	NP40-soluble protein abundance (concentration: 0.5mM)	NP40-soluble protein abundance (concentration: 1mM)	NP40-soluble protein abundance (concentration: 2mM)	NP40-soluble protein abundance (concentration: 4mM)	NP40-soluble protein abundance (concentration: 6mM)	NP40-soluble protein abundance (concentration: 8mM)	NP40-soluble protein abundance (concentration: 10mM)
UniProt Q86Y37|Q86Y37-4	0.963 ± 0.063	0.923 ± 0.074	0.9527 ± 0.0029	0.9274 ± 0.0067	0.907 ± 0.091	0.905 ± 0.048	0.87 ± 0.057	0.889 ± 0.054
UniProt Q12872|Q12872-2	0.979 ± 0.031	1.04 ± 0.027	1.17 ± 0.014	1.24 ± 0.024	1.42 ± 0.016	1.52 ± 0.068	1.7 ± 0.13	1.78 ± 0.13
UniProt Q8IW45|Q8IW45-2	1.01 ± 0.071	0.978 ± 0.074	0.985 ± 0.038	0.945 ± 0.021	0.969 ± 0.013	0.915 ± 0.045	0.954 ± 0.077	0.91 ± 0.035
UniProt Q14444|Q14444-2	0.95 ± 0.057	0.994 ± 0.098	1.06 ± 0.07	1.01 ± 0.14	1.02 ± 0.088	1.11 ± 0.1	1.16 ± 0.057	1.13 ± 0.11
ANKRD11 (UniProt Q6UB99)	1.01 ± 0.024	1.01 ± 0.092	1.1 ± 0.027	1.1 ± 0.06	1.1 ± 0.041	1.08 ± 0.042	1.18 ± 0.073	1.17 ± 0.073
MDC1 (UniProt Q14676)	1.1 ± 0.024	1.14 ± 0.042	1.23 ± 0.053	1.41 ± 0.11	1.66 ± 0.17	1.77 ± 0.21	1.86 ± 0.29	1.92 ± 0.36
Q5STZ8|Q8NE71 (UniProt Q8NE71)	1.03 ± 0.023	1.02 ± 0.019	0.96 ± 0.053	0.987 ± 0.043	0.993 ± 0.06	0.997 ± 0.046	0.994 ± 0.066	0.984 ± 0.092
UniProt P60891	1.03 ± 0.072	1.15 ± 0.18	1.18 ± 0.22	1.26 ± 0.25	1.29 ± 0.23	1.3 ± 0.28	1.28 ± 0.27	1.26 ± 0.23
UniProt Q12802|Q12802-2|Q12802-4	0.99 ± 0.12	1.01 ± 0.092	1.01 ± 0.099	1 ± 0.12	0.977 ± 0.11	1.04 ± 0.11	1.02 ± 0.1	1.02 ± 0.084
UniProt P60228	1.09 ± 0.046	1.08 ± 0.061	1.05 ± 0.098	1.14 ± 0.17	1.32 ± 0.27	1.44 ± 0.33	1.58 ± 0.3	1.75 ± 0.38
SLC25A24 (UniProt Q6NUK1)	0.934 ± 0.055	0.93 ± 0.033	0.857 ± 0.039	0.854 ± 0.014	0.837 ± 0.026	0.845 ± 0.024	0.809 ± 0.061	0.817 ± 0.057
UniProt Q6UXH1|Q6UXH1-4|Q6UXH1-5|Q6UXH1-6	0.968 ± 0.018	0.941 ± 0.046	1.03 ± 0.09	0.959 ± 0.093	0.935 ± 0.096	0.959 ± 0.12	0.95 ± 0.061	0.956 ± 0.088
UniProt Q15424|Q15424-3|Q15424-4	0.958 ± 0.048	0.938 ± 0.052	1.04 ± 0.039	1.09 ± 0.081	1.19 ± 0.066	1.25 ± 0.041	1.38 ± 0.083	1.44 ± 0.083
MLKL (UniProt Q8NB16)	0.98 ± 0.044	0.962 ± 0.052	0.896 ± 0.062	0.908 ± 0.035	0.873 ± 0.047	0.874 ± 0.032	0.868 ± 0.045	0.837 ± 0.024
UniProt Q8TDZ2|Q8TDZ2-4	1.01 ± 0.056	0.965 ± 0.069	0.946 ± 0.021	0.9475 ± 0.0091	0.9237 ± 0.0088	0.899 ± 0.019	0.921 ± 0.016	0.879 ± 0.058
Q5VWV2|Q8TEW0|Q8TEW0-11|Q8TEW0-2|Q8TEW0-4|Q8TEW0-5|Q8TEW0-8 (UniProt Q8TEW0)	1.02 ± 0.11	1.02 ± 0.084	1.05 ± 0.098	1.07 ± 0.089	1.17 ± 0.14	1.15 ± 0.14	1.2 ± 0.14	1.19 ± 0.1
UniProt P78563|P78563-2|P78563-3|P78563-4|P78563-5|P78563-6	1.05 ± 0.12	1.03 ± 0.13	1.007 ± 0.0033	1.07 ± 0.053	1.11 ± 0.044	1.16 ± 0.062	1.15 ± 0.031	1.16 ± 0.1
RDH11 (UniProt Q8TC12)	1 ± 0.014	0.985 ± 0.024	0.911 ± 0.034	0.895 ± 0.051	0.867 ± 0.048	0.88 ± 0.015	0.824 ± 0.084	0.782 ± 0.082
UniProt P62995|P62995-3	1.08 ± 0.077	1.36 ± 0.24	1.64 ± 0.54	1.73 ± 0.47	1.61 ± 0.64	1.54 ± 0.58	1.54 ± 0.62	1.41 ± 0.64
UniProt Q5SRE5|Q5SRE5-2	1.17 ± 0.11	1.13 ± 0.051	1.03 ± 0.13	1.01 ± 0.13	1.13 ± 0.024	1.11 ± 0.088	1.03 ± 0.029	1.08 ± 0.046
LDB1 (UniProt Q86U70)	1.066 ± 0.0088	1.04 ± 0.05	1 ± 0.056	0.989 ± 0.024	0.938 ± 0.043	0.951 ± 0.021	0.968 ± 0.047	0.931 ± 0.036
UniProt P62805	0.891 ± 0.063	0.855 ± 0.058	0.972 ± 0.027	0.963 ± 0.053	1.08 ± 0.048	1.22 ± 0.054	1.2 ± 0.067	1.76 ± 0.14
UniProt Q14156|Q14156-3	1.13 ± 0.049	1.105 ± 0.011	1.09 ± 0.11	1.1 ± 0.021	1.21 ± 0.11	1.1 ± 0.16	1.0338 ± 0.00078	1.01 ± 0.013
UniProt P55072	0.982 ± 0.03	1.05 ± 0.064	0.999 ± 0.073	1.02 ± 0.12	1.03 ± 0.11	1.03 ± 0.14	1 ± 0.1	1 ± 0.11
DDX51 (UniProt Q8N8A6)	1.07 ± 0.15	1.11 ± 0.05	1.2 ± 0.08	1.35 ± 0.09	1.64 ± 0.085	1.86 ± 0.21	2.05 ± 0.24	2.1 ± 0.15
LEMD2 (UniProt Q8NC56)	1.09 ± 0.04	1.22 ± 0.11	1.32 ± 0.076	1.34 ± 0.15	1.34 ± 0.088	1.42 ± 0.11	1.48 ± 0.14	1.49 ± 0.21
UniProt Q6WKZ4|Q6WKZ4-3	1.02 ± 0.049	0.951 ± 0.044	0.946 ± 0.05	0.921 ± 0.056	0.933 ± 0.058	0.901 ± 0.022	0.943 ± 0.057	0.89 ± 0.038
UniProt P63092-2|P63092-3|P63092|P63092-4	0.973 ± 0.013	0.9607 ± 0.0034	0.922 ± 0.025	0.91 ± 0.024	0.882 ± 0.043	0.882 ± 0.038	0.873 ± 0.026	0.847 ± 0.031
UniProt P62195	1.03 ± 0.069	1.08 ± 0.12	1.04 ± 0.14	1.07 ± 0.17	1.06 ± 0.15	1.08 ± 0.19	1.06 ± 0.16	0.977 ± 0.15
UniProt Q68E01|Q68E01-2	1.01 ± 0.028	1.01 ± 0.026	1.03 ± 0.027	1.03 ± 0.03	1.08 ± 0.026	1.12 ± 0.053	1.11 ± 0.036	1.11 ± 0.021

Reference: the supplement of paper PMC6411743
